Screening data from PubChem BioAssay.
BL2 CD40 inh: CD40 pathway inhibition in BL2 cells; AID 1053188; 0.94% of 83,000 active; BL2 NF-kB luciferase reporter, CD40L-induced, 4 h; inhibition, % at 10 µM;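 active = mean inhibition of at least 50% with a set share of replicates also reaching that level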
Of the large screens only hits and unclear results are named; the others gave an inactive call; [ ] = dose if it differs, or a comment. The full list was thinned out, with hits kept by preference.

O=C(NCCC(=O)N1CCCCCCC1)c1ccc(Cl)cc1	none
Cn1nc(NC(=O)C2CCC2C(=O)O)c2c(F)cccc21 (centres undefined)	none
C[C@H](CO)N1C[C@H](C)[C@H](CN(C)Cc2ccncc2)OCc2ccccc2-c2ccccc2C1=O	none
O=C(OCC(=O)N1CCOCC1)c1ccccc1Cc1ccccc1	none
CN(C(=O)Nc1ccc(S(=O)(=O)N(C)C)cc1)C1CCCCC1	none
CC1CC(C)CN(C(=O)COC(=O)c2cc(S(=O)(=O)N3CCOCC3)ccc2F)C1 (centres undefined)	none
CC(C)NC(=O)N1CCCCN2[C@H](C1)[C@@H](c1ccc(Br)cc1)[C@@H]2CO	none
CCc1nnc(NC(=O)C2CCCN(C(=O)c3ccc(Cl)cc3)C2)s1 (centres undefined)	none
CS(=O)(=O)N1[C@@H]2Cn3c(ccc(C4=CCCCC4)c3=O)[C@H]1[C@@H](C(=O)N1CCOCC1)[C@@H]2CO	none
CCN(CC(=O)NCc1cccs1)C(=O)c1cccc(S(=O)(=O)Nc2ccccc2Cl)c1	none
CN(C)C(=O)c1cccc(-c2ccc([C@@H]3[C@@H](C#N)N(C(=O)C4CCC4)[C@@H]3CO)cc2)c1	none
O=C(CNc1cc(S(=O)(=O)N2CCOCC2)ccc1NCC1CCCO1)Nc1ccc(C(F)(F)F)cc1 (centres undefined)	none
CCOC(=O)c1c(-c2ccc(C)o2)csc1NC(=O)CN1CCC(C(N)=O)CC1	none
O=C(Nc1cccc(S(=O)(=O)N2CCCCC2)c1)c1cnccn1	none
O=C1CC(c2ccc3c(c2)OCO3)Sc2nc3ccccc3n21 (centres undefined)	BL2 CD40 inh 60
N#C[C@@H]1[C@@H](c2ccc(C#Cc3ccc(F)cc3)cc2)[C@H](CO)N1C(=O)C1CCCC1	none
COc1ccc(CC2C(=O)NC(C)C(=O)N(C)C3Cc4ccc(cc4)Oc4cc(ccc4O)CC(C(=O)NC(C)C(=O)NC(C)C(=O)N2C)N(C)C3=O)cc1 (centres undefined)	BL2 CD40 inh 67.1
OCCN1CCN(CCCN2c3ccccc3Sc3ccc(Cl)cc32)CC1	none
CCS(=O)(=O)N1CCCC(C(=O)NCCN(C)Cc2ccccc2)C1 (centres undefined)	none
CCSc1ncnc2sc(C)c(C)c12	none
COc1ccc2[nH]c3c(NCCCN4CCCC4=O)ncnc3c2c1	none
COc1ccccc1NS(=O)(=O)c1cc(N/C(=N/S(=O)(=O)c2ccccc2)c2ccc(F)cc2)ccc1Cl	none
O=C(/C=C/c1ccccc1)Nc1cccc(C(=O)O)c1	BL2 CD40 inh 82
CCN(Cc1ccccc1)S(=O)(=O)c1ccc(C(=O)N(CCCN(C)C)c2nc3cc4c(cc3s2)OCCO4)cc1	none
CCNC(=O)c1cc2c(c(-c3cccc(-c4cc5ccccc5o4)c3)n1)[C@@H](CCO)N(C(=O)NC(C)C)C2	none
OC(CCN1CCCCC1)c1ccc(-c2ccccc2)cc1 (centres undefined)	BL2 CD40 inh 57.5
C[C@H]1CN([C@@H](C)CO)C(=O)CCCn2cc(nn2)CO[C@H]1CN(C)S(C)(=O)=O	none
CCS(=O)(=O)N1Cc2ccccc2CC1C(=O)Nc1nc2ccccc2s1 (centres undefined)	BL2 CD40 inh 61
CCOc1ccc(C(=O)COC(=O)CN2C(=O)NC3(CCCCC3C)C2=O)cc1 (centres undefined)	none
Cc1ccc(S(=O)(=O)N2CCN(C(=O)COC(=O)CNC(=O)c3ccc(Cl)cc3Cl)CC2)cc1	none
Oc1ccc(/C(Cc2ccc3ccccc3n2)=N\Nc2ccccc2)c(O)c1	none
CCCNC(=O)N1[C@H](CO)[C@@H](c2ccc(C3=CCCCC3)cc2)[C@@H]1C#N	none
C[C@H]1CN([C@@H](C)CO)C(=O)Cc2cc(NS(=O)(=O)c3ccc(F)cc3)ccc2O[C@@H]1CN(C)Cc1ccncc1	none
N#C[C@@H]1[C@@H](c2ccccc2-c2ccc(F)cc2)[C@H](CO)N1C(=O)NC1CCCCC1	BL2 CD40 inh 59[25 µM]
COc1ccc(NC(=O)N2C[C@@H]3N[C@H](C2)C3c2ccc(-c3ccncc3)cc2)cc1 (some centres undefined)	none
O=C(c1ccncc1)N1CC[C@@H]2[C@H](CO)Nc3ccc(-c4ccc(F)cc4)cc3[C@@H]21	none
CC(=NNC(=O)c1ccncc1)c1ccccc1O	none
O=C(CCS(=O)(=O)c1ccccc1F)Nc1ccc(N2CCN(Cc3ccccc3)CC2)cc1	none
O=C(CN1CCOCC1)N(CC1CCC1)C[C@H]1N[C@H](CO)[C@@H]1c1ccccc1	none
COc1ccc(C(=O)NCCS(=O)(=O)NCCc2ccccc2)cc1	none
CCn1nccc1C(=O)Nc1nc2ccccc2n1CCN1CCCCC1	none
COc1ccc(S(=O)(=O)Nc2ccc3c(c2)C(=O)N([C@@H](C)CO)C[C@H](C)[C@H](CN(C)Cc2ccc(C(F)(F)F)cc2)OCCCC[C@H](C)O3)cc1	BL2 CD40 inh 59[25 µM]
N#C[C@H]1[C@@H](c2ccc(C#Cc3ccccc3F)cc2)[C@@H](CO)N1C(=O)C1CCCC1	none
CCc1csc(N2[C@@H](C#N)[C@@H](c3ccc(C#Cc4ccc(F)cc4)cc3)[C@@H]2CO)n1	none
O=C(CN1c2ccccc2Sc2ccccc21)N/N=C/c1ccc(Cl)cc1	none
CCOC(=O)c1cc2c(ccn2C)n1CC(=O)N(C)C	none
COC(=O)C1=C(C)NC(C)=C(C(=O)OCCCN2CCC(c3ccccc3)(c3ccccc3)CC2)[C@H]1c1cccc([N+](=O)[O-])c1	BL2 CD40 inh 61.2[25 µM]
C[C@H]1CN([C@@H](C)CO)C(=O)Cc2cc(NC(=O)Cc3cn(C)c4ccccc34)ccc2O[C@H]1CN(C)Cc1ccc(C(F)(F)F)cc1	BL2 CD40 inh 76.1[25 µM]
